Records with an inconclusive call do not appear. More than one record can exist for a structure, and the calls need not agree. The source made the active and inactive calls. The calls were made as follows, unless noted: active = hit-call score of the fitted dose curve at least 0.9, where 1 is the maximum; inactive = score below 0.9.
Tests used:
[1] = read-out: Tissue Factor, F3 (gene 2152); assay: BSK_LPS_TissueFactor: BioMAP Diversity Plus: LPS Assay for Tissue Factor Biomarker Activity (AID 2283084); settings: primary human HUVEC with PBMC; actives raise or lower the signal
Summary of the method: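 Compound was added to an endothelial cell/PBMC co-culture, and after 24 h tissue factor (CD142) was read by ELISA. Gain or loss of signal was fitted against a DMSO baseline, and parallel SRB staining (560 nm) tracked overt cytotoxicity.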

[2] = read-out: Tumor necrosis factor (Homo sapiens) (UniProt P01375); assay: BSK_LPS_TNFa: BioMAP Diversity Plus: LPS Assay for Tumour Necrosis Factor alpha (TNFa) Biomarker Activity (AID 2283085); settings: primary human HUVEC with PBMC; actives raise or lower the signal;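 as to AC50: TNFa protein level quantified by ELISA in the co-culture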
Summary of the method: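 Cells (umbilical vein endothelium plus peripheral blood mononuclear cells) were dosed with chemical, incubated 24 h, then TNFa was quantified by ELISA; values derive from bidirectional fitting with DMSO as baseline.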

[3] = read-out: CD38, CD38 (gene 952); assay: BSK_SAg_CD38: BioMAP Diversity Plus: SAg Assay for CD38 Biomarker Activity (AID 2283087); settings: primary human HUVEC with PBMC; actives raise or lower the signal
Summary of the method: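 CD38 quantified by ELISA (fluorescence) in a superantigen-activated endothelial cell–PBMC co-culture at 24 h post-dose. Activity fitted in both directions relative to DMSO; parallel SRB and Alamar Blue cytotoxicity read-outs.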

[4] = read-out: CD40, CD40 (gene 958); assay: BSK_SAg_CD40: BioMAP Diversity Plus: SAg Assay for CD40 Biomarker Activity (AID 2283088); settings: primary human HUVEC with PBMC; actives raise or lower the signal
Summary of the method: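 CD40 is measured by fluorescence ELISA in an endothelial/PBMC primary human co-culture at 24 h post-dose. Fitting is bidirectional, DMSO baseline. Parallel SRB staining (560 nm) flags cytotoxicity.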

[5] = read-out: CD69, CD69 (gene 969); assay: BSK_SAg_CD69: BioMAP Diversity Plus: SAg Assay for CD69 Biomarker Activity (AID 2283089); settings: primary human HUVEC with PBMC; actives raise or lower the signal;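 as to AC50: cell surface CD69 protein quantified by ELISA with fluorescence detection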
Summary of the method: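 Primary human vascular co-culture (umbilical vein endothelium with peripheral blood mononuclear cells) exposed to test chemical for 24 h. CD69 levels quantified by fluorescence ELISA; DMSO served as negative control for bidirectional fitting.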

[6] = read-out: Monocyte Chemoattractant Protein-1 (MCP1), CCL2 (gene 6347); assay: BSK_SAg_MCP1: BioMAP Diversity Plus: SAg Assay for Monocyte Chemoattractant Protein-1 (MCP1) Biomarker Activity (AID 2283090); settings: primary human HUVEC with PBMC; actives raise or lower the signal
Summary of the method: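 Values derive from bidirectional fitting of ELISA-measured MCP1 against DMSO controls. Readings were taken 24 h after dosing human vascular endothelial cells co-cultured with peripheral blood mononuclear cells under superantigen stimulation.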

[7] = read-out: E-selectin (Homo sapiens) (UniProt P16581); assay: BSK_SAg_Eselectin: BioMAP Diversity Plus: SAg Assay for Eselectin Biomarker Activity (AID 2283091); settings: primary human HUVEC with PBMC; actives raise or lower the signal
Summary of the method: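 Cell-surface E-selectin is read by ELISA at 24 h in the SAg co-culture of HUVEC and PBMC. Curves are fitted in both directions relative to DMSO. Parallel SRB total-protein staining tracks overt toxicity.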

[8] = read-out: Monokine induced gamma interferon (MIG), CXCL9 (gene 4283); assay: BSK_SAg_MIG: BioMAP Diversity Plus: SAg Assay for Monokine induced gamma interferon (MIG) Biomarker Activity (AID 2283092); settings: primary human HUVEC with PBMC; actives raise or lower the signal
Summary of the method: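 Endothelial cells and PBMC were co-cultured, exposed to test chemicals, and sampled 24 h later. MIG was measured by ELISA, and responses were fitted in both directions relative to DMSO.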

[9] = BSK_SAg_PBMCCytotoxicity: PBMC Cytotoxicity Assessment in the BioMAP Diversity Plus: SAg Assay (AID 2283093); settings: primary human HUVEC with PBMC;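 also: PBMC viability measured as Alamar Blue reduction fluorescence at 546/580 nm; fitted both ways against DMSO so a hit may be loss or gain of signal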;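 as to AC50: PBMC superantigen activated with SEB plus TSST-1 one hour after compound addition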
Summary of the method: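 Alamar Blue reduction (6 h, 546/580 nm) reports PBMC cytotoxicity after 90 h superantigen activation (SEB, TSST-1; 20 ng/mL final each) with 1 h compound pre-treatment. Gain or loss of signal fitted versus DMSO.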

[10] = read-out: Interleukin-8 (IL8), CXCL8 (gene 3576); assay: BSK_SAg_IL8: BioMAP Diversity Plus: SAg Assay for Interleukin-8 (IL8) Biomarker Activity (AID 2283094); settings: primary human HUVEC with PBMC; actives raise or lower the signal
Summary of the method: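 Chemicals were dosed onto a human endothelial–PBMC co-culture, and IL-8 was quantified by ELISA after 24 h. Both increases and decreases were fitted relative to DMSO.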

[11] = BSK_SAg_Proliferation: Cell Proliferation Assessment in the BioMAP Diversity Plus: SAg Assay (AID 2283095); settings: primary human HUVEC with PBMC;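 also: relative cell number as total protein by SRB absorbance in sub-confluent culture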
Summary of the method: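 Absorbance of sulforhodamine B at 560 nm reports total protein in a human vascular endothelial/PBMC co-culture after 96 h chemical exposure. Gain or loss of signal is fitted in both directions against DMSO.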

[12] = BSK_SAg_SRB: Viability Assessment in the BioMAP Diversity Plus: SAg Assay (AID 2283096); settings: primary human HUVEC with PBMC;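 also: cells read one day after compound addition; hits may be either gain or loss of signal compared with DMSO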
Summary of the method: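 This overt-cytotoxicity endpoint quantifies protein in human endothelial/PBMC co-cultures at 24 h using SRB absorbance (560 nm) after trichloroacetic acid fixation. Values reflect signal change from the DMSO negative control, fitted bidirectionally.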

[13] = target: human CYP19A1, CYP19A1 (gene 1588) (UniProt P11511); assay: NVS_ADME_hCYP19A1: NovaScreen (NVS) CYP450-related Enzyme Activity (ADME) Assay for human CYP19A1 (AID 2283098; active = hit-call score of the fitted dose curve at least 0.9, where 1 is the maximum;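 as to AC50: potency for inhibitors seen as loss of fluorescent enzyme signal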)
Summary of the method: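 Compounds were first screened at 10 uM in duplicate against purified enzyme, with a fluorogenic substrate and fluorescence intensity detection after 0.5 h. Inhibition appears as reduced signal against acetonitrile control.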

[14] = read-out: Macrophage colony-stimulating factor (MCSF), CSF1 (gene 1435); assay: BSK_LPS_MCSF: BioMAP Diversity Plus: LPS Assay for Macrophage colony-stimulating factor (MCSF) Biomarker Activity (AID 2283083); settings: primary human HUVEC with PBMC; actives raise or lower the signal
Summary of the method: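 Bidirectional fitting against DMSO was applied to M-CSF levels read by ELISA at 24 h post-dose. The system pairs human umbilical vein endothelium with peripheral blood mononuclear cells; parallel SRB staining tracked cytotoxicity.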

[15] = target: human CYP1A2, CYP1A2 (gene 1544) (UniProt P05177); assay: NVS_ADME_hCYP1A2: NovaScreen (NVS) CYP450-related Enzyme Activity (ADME) Assay for human CYP1A2 (AID 2283102; active = hit-call score of the fitted dose curve at least 0.9, where 1 is the maximum;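 as to AC50: fluorescence from turnover of a fluorogenic substrate by recombinant insect-cell CYP1A2; potency for inhibition since loss of fluorescence marks reduced CYP1A2 activity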)
Summary of the method: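 Enzyme activity of insect-cell-expressed human CYP1A2 measured by fluorescence 0.5 h after compound addition, relative to acetonitrile. Compounds first tested in duplicate at 10 uM, actives followed up in concentration series.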

[16] = target: human CYP1A1, CYP1A1 (gene 1543) (UniProt P04798); assay: NVS_ADME_hCYP1A1: NovaScreen (NVS) CYP450-related Enzyme Activity (ADME) Assay for human CYP1A1 (AID 2283100; active = hit-call score of the fitted dose curve at least 0.9, where 1 is the maximum)
Summary of the method: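 Chemicals were first tested in duplicate at 10 uM, and those passing a 30% inhibition threshold were rerun as concentration series topping at 20 uM. Fluorescence read-out of recombinant enzyme turnover after 1 h, relative to acetonitrile.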

[17] = target: human CYP2B6, CYP2B6 (gene 1555) (UniProt P20813); assay: NVS_ADME_hCYP2B6: NovaScreen (NVS) CYP450-related Enzyme Activity (ADME) Assay for human CYP2B6 (AID 2283101; active = hit-call score of the fitted dose curve at least 0.9, where 1 is the maximum)
Summary of the method: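 Cell-free recombinant enzyme assay with a fluorogenic substrate; fluorescence intensity read 1 hour after dosing. Loss of signal relative to acetonitrile negative control indicates inhibition. Primary screen run in duplicate at 10 uM, actives then tested in concentration series.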

Measured: AC50

Sequence of human CYP19A1, CYP19A1 (gene 1588) (P11511 whole entry, looked up): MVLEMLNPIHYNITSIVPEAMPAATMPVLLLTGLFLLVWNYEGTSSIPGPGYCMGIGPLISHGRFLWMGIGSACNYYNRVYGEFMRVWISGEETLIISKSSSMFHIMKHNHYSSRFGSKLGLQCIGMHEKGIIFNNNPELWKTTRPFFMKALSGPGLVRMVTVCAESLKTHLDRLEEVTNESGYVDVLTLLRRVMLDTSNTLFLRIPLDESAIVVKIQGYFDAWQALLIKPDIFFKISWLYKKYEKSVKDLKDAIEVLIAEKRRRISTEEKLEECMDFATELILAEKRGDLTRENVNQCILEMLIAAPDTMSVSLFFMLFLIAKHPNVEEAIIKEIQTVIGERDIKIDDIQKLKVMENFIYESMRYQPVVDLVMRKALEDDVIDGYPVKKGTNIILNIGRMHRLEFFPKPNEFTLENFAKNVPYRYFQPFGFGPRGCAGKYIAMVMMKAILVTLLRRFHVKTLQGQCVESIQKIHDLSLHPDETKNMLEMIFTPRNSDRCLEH
Sequence of human CYP1A2, CYP1A2 (gene 1544) (P05177 whole entry, looked up): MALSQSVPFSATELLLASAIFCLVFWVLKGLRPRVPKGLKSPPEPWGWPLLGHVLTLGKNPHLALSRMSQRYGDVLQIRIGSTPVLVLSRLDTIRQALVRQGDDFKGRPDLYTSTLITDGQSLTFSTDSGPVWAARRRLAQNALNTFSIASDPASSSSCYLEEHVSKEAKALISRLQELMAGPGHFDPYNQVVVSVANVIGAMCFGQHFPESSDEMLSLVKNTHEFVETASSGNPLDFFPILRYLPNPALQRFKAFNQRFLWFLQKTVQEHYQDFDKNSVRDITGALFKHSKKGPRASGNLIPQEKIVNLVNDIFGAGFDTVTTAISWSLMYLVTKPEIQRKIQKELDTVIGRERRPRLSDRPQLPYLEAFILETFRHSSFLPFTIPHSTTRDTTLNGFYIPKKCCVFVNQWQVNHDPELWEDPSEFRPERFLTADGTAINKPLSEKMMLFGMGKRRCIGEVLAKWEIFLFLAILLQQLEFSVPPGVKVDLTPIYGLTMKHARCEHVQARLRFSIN
Sequence of Tumor necrosis factor (Homo sapiens) (P01375 whole entry, looked up): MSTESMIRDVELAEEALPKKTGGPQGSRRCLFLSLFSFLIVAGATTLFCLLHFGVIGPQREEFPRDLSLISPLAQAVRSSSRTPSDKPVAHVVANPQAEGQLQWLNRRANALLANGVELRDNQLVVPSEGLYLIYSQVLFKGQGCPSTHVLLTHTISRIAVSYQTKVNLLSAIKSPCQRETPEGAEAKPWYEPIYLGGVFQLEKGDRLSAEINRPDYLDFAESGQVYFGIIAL
Sequence of E-selectin (Homo sapiens) (P16581 whole entry, looked up): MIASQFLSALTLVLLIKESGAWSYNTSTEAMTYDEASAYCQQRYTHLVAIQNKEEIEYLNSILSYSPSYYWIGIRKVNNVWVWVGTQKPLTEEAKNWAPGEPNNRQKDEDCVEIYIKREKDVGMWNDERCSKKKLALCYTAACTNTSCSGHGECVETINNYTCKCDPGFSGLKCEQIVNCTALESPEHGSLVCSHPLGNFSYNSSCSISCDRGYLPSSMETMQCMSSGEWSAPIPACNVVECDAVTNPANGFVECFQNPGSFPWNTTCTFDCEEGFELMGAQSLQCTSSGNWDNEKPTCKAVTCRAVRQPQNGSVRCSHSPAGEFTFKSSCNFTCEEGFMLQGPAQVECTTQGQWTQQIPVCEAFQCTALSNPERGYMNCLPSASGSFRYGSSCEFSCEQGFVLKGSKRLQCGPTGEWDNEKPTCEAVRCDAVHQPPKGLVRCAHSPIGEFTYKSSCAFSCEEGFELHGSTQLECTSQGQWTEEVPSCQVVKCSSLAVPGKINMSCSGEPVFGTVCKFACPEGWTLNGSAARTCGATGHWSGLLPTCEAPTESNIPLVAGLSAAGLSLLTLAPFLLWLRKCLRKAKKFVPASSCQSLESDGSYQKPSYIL
Sequence of human CYP2B6, CYP2B6 (gene 1555) (P20813 whole entry, looked up): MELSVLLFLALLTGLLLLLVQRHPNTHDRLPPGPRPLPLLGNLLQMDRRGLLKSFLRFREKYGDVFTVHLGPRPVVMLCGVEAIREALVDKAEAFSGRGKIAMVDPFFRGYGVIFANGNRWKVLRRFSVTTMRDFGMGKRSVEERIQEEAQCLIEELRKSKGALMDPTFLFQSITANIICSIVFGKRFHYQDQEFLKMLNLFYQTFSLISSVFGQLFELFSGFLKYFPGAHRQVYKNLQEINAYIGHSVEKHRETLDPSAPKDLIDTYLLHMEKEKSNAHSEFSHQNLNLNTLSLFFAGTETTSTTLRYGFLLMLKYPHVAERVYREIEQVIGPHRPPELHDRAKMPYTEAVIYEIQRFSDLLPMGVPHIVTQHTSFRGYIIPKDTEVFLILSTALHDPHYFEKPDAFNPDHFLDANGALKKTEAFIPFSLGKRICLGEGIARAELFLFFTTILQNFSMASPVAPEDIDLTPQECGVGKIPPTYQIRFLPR
Sequence of human CYP1A1, CYP1A1 (gene 1543) (P04798 whole entry, looked up): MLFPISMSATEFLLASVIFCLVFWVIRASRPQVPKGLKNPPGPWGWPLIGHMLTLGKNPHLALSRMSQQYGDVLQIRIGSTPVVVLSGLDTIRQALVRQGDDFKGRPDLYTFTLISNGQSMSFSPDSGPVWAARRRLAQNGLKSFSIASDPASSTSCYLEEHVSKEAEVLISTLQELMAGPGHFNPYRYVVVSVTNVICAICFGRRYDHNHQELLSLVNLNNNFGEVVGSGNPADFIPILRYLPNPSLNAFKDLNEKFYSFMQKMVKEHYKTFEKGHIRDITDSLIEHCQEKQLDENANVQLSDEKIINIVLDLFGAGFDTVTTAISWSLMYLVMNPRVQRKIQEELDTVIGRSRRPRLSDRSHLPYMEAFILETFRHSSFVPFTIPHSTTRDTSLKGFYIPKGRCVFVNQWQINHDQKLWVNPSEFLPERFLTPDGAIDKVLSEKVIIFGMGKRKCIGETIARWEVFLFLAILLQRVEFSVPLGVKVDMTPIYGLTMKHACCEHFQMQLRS

C[C@]12C[C@H](O)[C@H]3[C@@H](CCC4=CC(=O)CC[C@@]43C)[C@@H]1CC[C@@H]2C(=O)CO
not listed: [14] | [15] | [16] | [17]
inactive: all other assays above

CCCN(CCC)C(=O)SCC
inactive: [14] | [1] | [2] | [3] | [4] | [5] | [6] | [7] | [8] | [9] | [10] | [11] | [12] | [13]
active: [13] 0.652 µM

OB(O)O
not listed: [13] | [15] | [16] | [17]
inactive: all other assays above

c1ccc(Nc2ccccc2)cc1
active: [2] 13 µM
not listed: [13] | [15] | [16] | [17]
inactive: all other assays above

CC1(C)C(C=C(Cl)Cl)C1C(=O)OCc1cccc(Oc2ccccc2)c1 (stereo not given)
active: [14] 4.63 µM | [5] 14.7 µM | [11] 14.8 µM | [12] 5.14 µM
not listed: [13] | [15] | [16] | [17]
inactive: all other assays above

CCCCCOC(=O)COc1cc(N2C(=O)C3=C(CCCC3)C2=O)c(F)cc1Cl
active: [1] 27.8 µM | [2] 20 µM | [4] 20 µM | [7] 15.8 µM | [11] 14.3 µM | [15] 1.29 µM
not listed: [13] | [16] | [17]
inactive: all other assays above

CC(C)(C)[C@@H](O)[C@@H](Cc1ccc(Cl)cc1)n1cncn1
active: [7] 8.51 µM | [9] 3.76 µM | [10] 7.99 µM | [11] 12.6 µM
not listed: [13] | [15] | [16] | [17]
inactive: all other assays above

CCCCOCCOCCOCc1cc2c(cc1CCC)OCO2
active: [2] 25.3 µM | [9] 15.9 µM | [16] 5.97 µM | [17] 10 µM | [15] 1.53 µM
inactive: all other assays above

CCOC(=O)C(C)Oc1ccc(Oc2nc3ccc(Cl)cc3o2)cc1 (stereo not given)
active: [3] 23.6 µM | [4] 12 µM | [6] 20 µM | [7] 20 µM | [11] 32 µM
not listed: [13] | [16] | [17]
inactive: all other assays above
